# Measured values published in PubChem BioAssay (NCATS).
# Inconclusive results are not listed. Where a call stands in place of a potency, no number is given. Activity calls are given as the source filed them. The call rests on the fitted dose curve; in most records, active means well fitted inhibition curve with a large enough effect; inconclusive means small, poorly fitted or top-dose-only effect; inactive means flat fitted curve, though single readings scatter. Bridge positions count the residues as written; N and C are the ends. Square brackets hold non-standard residues; d marks the D form. Peptide text beside a SMILES is read from it. * marks the point of attachment. Ileψ(thiazoline)Cys = CC[C@H](C)[C@H](N)C1=N[C@H](C(=O)*)CS1; d(aIle) = CC[C@H](C)[C@@H](N)C(=O)O; dOrn = NCCC[C@@H](N)C(=O)O
# System: CP325
# Test: qHTS profiling for inhibitors of Plasmodium falciparum proliferation (AID 504749); further: nearly all actives have a fitted effect of over 60% in size
# Conditions: P. falciparum in erythrocytes, SYBR Green DNA, 72 h; series mostly up to 12.8 µM
# Summary of the method: (§1)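 Each compound contacts P. falciparum-infected red blood cells for 72 h at 37 C; lysis buffer (Tris, EDTA, saponin, Triton X, SYBR Green I) is added and fluorescence measured next morning; values normalized to controls.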
# Potency means the concentration at half of the fitted maximal effect.
row,SMILES,Potency
1,C[C@@H]1C[C@H]2[C@@H]3C[C@H](F)C4=CC(=O)C=C[C@@]4(C)[C@]3(F)[C@H](O)C[C@]2(C)[C@@]1(O)C(=O)CO,inactive
2,C[C@H](O)Cn1cnc2c1c(=O)n(C)c(=O)n2C,inactive
3,CCCCC[C@H](O)/C=C\[C@@H]1[C@H](O)CC(=O)[C@@H]1CCCCCCC(=O)O,inactive
4,CC(=C(CCOP(=O)(O)O)SC(=O)c1ccccc1)N(C=O)Cc1cnc(C)nc1N,inactive
5,NC[C@@H]1O[C@@H](O[C@H]2[C@H](O)[C@H](O[C@@H]3O[C@H](CO)[C@@H](O)[C@H](N)[C@@H]3O)[C@@H](N)C[C@H]2N)[C@H](N)C[C@@H]1O,inactive
6,CCc1c(C)[nH]c2c1C(=O)[C@H](CN1CCOCC1)CC2,inactive
7,C=C1c2c(Cl)ccc(O)c2C(O)=C2C(=O)[C@@]3(O)C(O)=C(C(N)=O)C(=O)[C@@H](N(C)C)[C@@H]3[C@@H](O)[C@H]12,inactive
8,CC[C@H](C)[C@H](N)C1=N[C@H](C(=O)N[C@@H](CC(C)C)C(=O)N[C@@H](CCC(=O)O)C(=O)N[C@@H](C(=O)N[C@H]2CCCCNC(=O)[C@@H](CC(N)=O)NC(=O)[C@@H](CC(=O)O)NC(=O)[C@@H](Cc3cnc[nH]3)NC(=O)[C@@H](Cc3ccccc3)NC(=O)[C@@H]([C@@H](C)CC)NC(=O)[C@@H](CCCN)NC2=O)[C@@H](C)CC)CS1 ({Ileψ(thiazoline)Cys}-LE[d(aIle)]K[dOrn][d(aIle)][dF][dH][dD][dN]; lactam 4-C),inactive
9,CCOC(=O)O[C@@H](C)OC(=O)[C@@H]1N2C(=O)[C@@H](NC(=O)[C@@H](N)c3ccccc3)[C@H]2SC1(C)C,inactive
10,Cc1cccc(CN2CCN([C@@H](c3ccccc3)c3ccc(Cl)cc3)CC2)c1,inactive
11,Cc1ccsc1/C=C\C1=NCCCN1C,inactive
12,O=C(O)COCCN1CCN([C@@H](c2ccccc2)c2ccc(Cl)cc2)CC1,inactive
13,C#C[C@]1(O)CC[C@@H]2[C@H]3CCC4=CCCC[C@@H]4[C@@H]3CC[C@@]21C,inactive
14,CC1(C)[C@@H](OC(=O)CCC(=O)O)CC[C@@]2(C)[C@H]1CC[C@@]1(C)[C@H]2C(=O)C=C2[C@H]3C[C@](C)(C(=O)O)CC[C@]3(C)CC[C@@]21C,inactive
15,C[C@H](CCC(=O)O)[C@H]1CC[C@@H]2[C@@H]3[C@@H](O)C[C@H]4C[C@@H](O)CC[C@@]4(C)[C@H]3CC[C@@]21C,inactive

# System: CP329
# Test: as above
# Conditions: P. falciparum in erythrocytes, SYBR Green DNA, 72 h; series mostly up to 12.8 µM
# Summary of the method: as §1
row,SMILES,Potency
1,C[C@@H]1C[C@H]2[C@@H]3C[C@H](F)C4=CC(=O)C=C[C@@]4(C)[C@]3(F)[C@H](O)C[C@]2(C)[C@@]1(O)C(=O)CO,inactive
2,C[C@H](O)Cn1cnc2c1c(=O)n(C)c(=O)n2C,inactive
3,CCCCC[C@H](O)/C=C\[C@@H]1[C@H](O)CC(=O)[C@@H]1CCCCCCC(=O)O,inactive
4,CC(=C(CCOP(=O)(O)O)SC(=O)c1ccccc1)N(C=O)Cc1cnc(C)nc1N,inactive
5,NC[C@@H]1O[C@@H](O[C@H]2[C@H](O)[C@H](O[C@@H]3O[C@H](CO)[C@@H](O)[C@H](N)[C@@H]3O)[C@@H](N)C[C@H]2N)[C@H](N)C[C@@H]1O,inactive
6,CCc1c(C)[nH]c2c1C(=O)[C@H](CN1CCOCC1)CC2,inactive
7,C=C1c2c(Cl)ccc(O)c2C(O)=C2C(=O)[C@@]3(O)C(O)=C(C(N)=O)C(=O)[C@@H](N(C)C)[C@@H]3[C@@H](O)[C@H]12,inactive
8,CCC(=O)OCC(=O)[C@@]1(OC(=O)CC)[C@H](C)C[C@@H]2[C@@H]3[C@H]([C@@H](O)C[C@@]21C)[C@]1(C)C=CC(=O)C=C1C[C@@H]3Cl,inactive
9,CC[C@H](C)[C@H](N)C1=N[C@H](C(=O)N[C@@H](CC(C)C)C(=O)N[C@@H](CCC(=O)O)C(=O)N[C@@H](C(=O)N[C@H]2CCCCNC(=O)[C@@H](CC(N)=O)NC(=O)[C@@H](CC(=O)O)NC(=O)[C@@H](Cc3cnc[nH]3)NC(=O)[C@@H](Cc3ccccc3)NC(=O)[C@@H]([C@@H](C)CC)NC(=O)[C@@H](CCCN)NC2=O)[C@@H](C)CC)CS1 ({Ileψ(thiazoline)Cys}-LE[d(aIle)]K[dOrn][d(aIle)][dF][dH][dD][dN]; lactam 4-C),inactive
10,O=C(N/N=C\c1ccc([N+](=O)[O-])o1)c1ccc(O)cc1,5.73 µM (active)
11,C[C@@H](CNC1CCCCC1)OC(=O)c1ccccc1,inactive
12,CCOC(=O)O[C@@H](C)OC(=O)[C@@H]1N2C(=O)[C@@H](NC(=O)[C@@H](N)c3ccccc3)[C@H]2SC1(C)C,inactive
13,Cc1cccc(CN2CCN([C@@H](c3ccccc3)c3ccc(Cl)cc3)CC2)c1,inactive
14,Cc1ccsc1/C=C\C1=NCCCN1C,inactive
15,O=C(O)COCCN1CCN([C@@H](c2ccccc2)c2ccc(Cl)cc2)CC1,inactive
16,C#C[C@]1(O)CC[C@@H]2[C@H]3CCC4=CCCC[C@@H]4[C@@H]3CC[C@@]21C,inactive
17,CC1(C)[C@@H](OC(=O)CCC(=O)O)CC[C@@]2(C)[C@H]1CC[C@@]1(C)[C@H]2C(=O)C=C2[C@H]3C[C@](C)(C(=O)O)CC[C@]3(C)CC[C@@]21C,inactive
18,C[C@H](CCC(=O)O)[C@H]1CC[C@@H]2[C@@H]3[C@@H](O)C[C@H]4C[C@@H](O)CC[C@@]4(C)[C@H]3CC[C@@]21C,inactive
19,CN1CCO[C@H](c2ccccc2)c2ccccc2C1,inactive
